# Source: PubChem BioAssay (NCI)
# This is part of a sample that, as a whole, favours compounds with a hit. Of some 83,000 tested, about 20% had one in any assay.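 How to read the values: 0–100, growth inhibition (40 = 60% inhibited); 0, no net growth; -100 to 0, cell death (-40 = 40% of starting cells died; -100 = all dead).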 A number with no mark means an inactive call. Calls of active or inactive are those of the source.
# Test system: NCI-H460 lung
# Test: NCI-60 one-dose screen, 48 h (100 = growth as untreated, 0 = no growth, -100 = all killed)
# Conditions: 1 µM
# Procedure: Growth inhibition of the NCI-H460 human Non-Small Cell Lung tumor cell line is measured as a screen for anti-cancer activity. Cells are grown in 96 well plates and exposed to the test compound for 48 hours. Compounds are tested at a single concentration, which is 10^-5 M for most compounds. The reported endpoint is percent growth (GI% or GIPRCNT), where numbers from 0 - 100% represent growth inhibition, and numbers from -100% - 0 represent cell death. For example, a value of 40 represents 60% growth inhibition. A value of 0 means no net growth occurred over the course of the experiment. A value of -40 indicates 40% of cells at the beginning of the experiment died by the end of the experiment. A value of -100 means all cells are dead at the end of the experiment.
# NCI-60 Human Tumor Cell Lines Screen was performed using the standard one-dose NCI protocol, which is described in more detail at https://dtp.cancer.gov/discovery_development/nci-60/default.htm.
# Compounds with GIPRCNT values below 10 were considered active. Activity score was based on GIPRCNT using the following formula: […]
# Score is 0 for GIPRCNT values of 100 or above, 50 for GIPRCNT values of 0, and 100 for GIPRCNT values of -100.
row,Structure (SMILES),growth [%]
1,CC/C(=C(\c1ccc(O)cc1)c1ccc(OCCNC)cc1)c1ccccc1,118

# Same assay, conditions: 10 µM
row,Structure (SMILES),growth [%]
1,CC/C(=C(\c1ccc(O)cc1)c1ccc(OCCNC)cc1)c1ccccc1,69.2

# Same assay, conditions: 10 µM unless noted
row,Structure (SMILES),growth
1,CNc1nc2ccccc2n2c(-c3ccc(O)c(O)c3)cnc12,3.63% (active)
2,C[C@@H]1CN(c2ccc3ncc(C#Cc4cncc(C(=O)Nc5ccc(CN6CCN(C)CC6)c(C(F)(F)F)c5)c4)n3n2)C[C@@H](C)O1,-80% (active)
3,CN1CCN(CCS(=O)(=O)Nc2cc(-c3ccc4ncnc(Nc5ccc(F)c(Cl)c5)c4c3)cnc2Cl)CC1,54.7%
4,CS(=O)(=O)c1ccc(-n2nc(C(=O)NCc3ccccc3)cc2-c2ccc(Cl)cc2)cc1,71.2%
5,CCOC(=O)/C(F)=C/C1CC1C1CCN(C(=O)OC(C)(C)C)CC1 (stereo not given),98.1%
6,COc1ccc2c(c1)C(=O)N(C)C2C1c2c(cc3c(c2OC)OCO3)CCN1C (stereo not given),20.7%
7,O=[N+]([O-])c1cccc(-c2nnc3c(/C=C/c4ccc(F)cc4)nc4ccccc4n23)c1,90.3%
8,COc1sc(/C=N/NC(=O)c2[nH]c3ccc(Br)cc3c2-c2ccccc2)cc1Cl,1.26% (active)
9,COc1ccc(-c2nc3ccccc3n2CC(=O)N=Nc2c(O)[nH]c3ccc(OC)cc23)cc1,10.5%
10,Cc1ccc(C(C(=O)NC2CCCCC2)N(Cc2ccccc2Cl)C(=O)c2ccc(CN3CCOCC3)o2)o1 (stereo not given),99.9%
11,COc1c(B(O)O)cc(F)cc1-c1nc2c(F)cc3[nH]ncc3c2c2c1CCCC2,2.44% (active)
12,N#C/C(=C/c1ccc([N+](=O)[O-])cc1)c1nnc(NC(=O)c2ccc(-n3c(=O)[nH]c4ccccc4c3=O)cc2)s1,79.2%
13,CN1C(=O)/C(=C\C(=O)c2cc3ccccc3oc2=O)c2ccccc21,92.1%
14,O=C(CSc1nnc(-c2ccc(-c3nc4ccccc4[nH]3)cc2)o1)Nc1ccc(Br)cc1,-55.2% (active)
15,COc1cccc(/C=C/c2nc3ccccc3c(=O)n2CC(=O)Nc2ccccc2)c1,51.4%
16,Cc1nn(-c2ccccc2)c2ncn(CC(=O)N/N=C/c3ccccc3O)c(=O)c12,17.7%
17,COc1ccccc1/C=C/c1cccc(NC(=S)NCCCCN(C)C)c1,-74.2% (active)
18,COc1nc(N)ncc1-c1ccc2ncnc(N3CCc4cc(F)c(Cl)cc43)c2c1,-21.5% (active)
19,COc1cc(/C=N/NC(=O)c2ccc(OCc3nc4ccc(C)cc4[nH]3)cc2)cc(OC)c1OC,33.6%

row,Structure (SMILES),growth
1,O=C(CSc1nc2sc3c(c2c(=O)n1-c1ccc(Cl)cc1)CCCC3)N/N=C/C=C/c1ccccc1,-16.9% (active)
2,Nc1nnc(CS(=O)(=O)c2ccccc2)s1,114%
3,O=C(CSc1nc2sc3c(c2c(=O)n1-c1ccc(Cl)cc1)CCCC3)NNC(=O)c1ccc(F)cc1,88.6%
4,COc1cccc(NC(=O)c2ccc(NC(=O)CCl)s2)c1,12.1%
5,Cc1nc(Nc2ccccn2)sc1C1=NNC(c2ccccc2F)C1 (stereo not given),28%
6,Cc1ccc2c(c1)nc(-c1ccccc1)n2CC(=O)N=Nc1c(O)[nH]c2ccc(Cl)cc12,-68.9% (active)
7,S=C(NCCc1ccccc1)Nc1ccc(OCc2nc3ccc(Cl)cc3[nH]2)cc1,10.8%
8,COc1ccc(N=Nc2c(N)nn3c(N)c(C#N)c(-c4ccc(C)cc4)nc23)cc1,26.6%
9,Cc1cccc(NCC(=O)N2CCN(c3ncnc4c3cnn4-c3ccccc3)CC2)c1,65%
10,Nc1nn2c(-c3cc4cc(Br)ccc4oc3=O)ccnc2c1N=Nc1ccc(Br)cc1,15%
11,COc1ccc(N=Nc2c(N)nn3c(N)c(C#N)c(-c4ccc(F)cc4)nc23)cc1,61.1%
12,COc1ccc2[nH]c(=O)c(CSc3ccccc3Nc3nccc(-c4ccc(Cl)cc4)n3)cc2c1,33.3%
13,CCc1ccccc1-c1nc(CN[C@@H]2C[C@@H]3C[C@H]([C@H]2C)C3(C)C)c(C)o1,-54.5% (active)
14,COC(=O)c1c(C(=O)OC)c2c3ccccc3c3ccccc3n2c1C(=O)C(F)(F)F,105%
15,COc1ccc(S(=O)(=O)Nc2ccc(-c3ccc4c(c3)NC(=O)/C4=C\c3ccc[nH]3)cc2)cc1OC,-52.5% (active)
16,COc1ccc2[nH]c(O)c(N=Nc3nc(-c4ccc(C#N)cc4)cs3)c2c1,29.2%
17,COc1ccc(-c2cc(C(=O)OCc3ccc(Br)cc3)nn2-c2ccc(S(C)(=O)=O)cc2)cc1OC,91.1%
18,Cn1cc(-c2cc(N)n3nc(-c4c[nH]c5ccc(Cl)cc45)cc3n2)c2cccnc21,-47% (active)
19,COc1ccc(NC(=O)Cn2c(/C=C/c3cccc(Br)c3)nc3ccccc3c2=O)cc1,32%
